Source: PubChem BioAssay (National Center for Advancing Translational Sciences (NCATS))
An excerpt weighted towards active compounds, which were near 10% of everything screened.
L3MBTL1 block: qHTS Assay for the Inhibitors of L3MBTL1; AlphaScreen L3MBTL1–H3K9me1 peptide binding; Potency, µM (titrated, usually from 57.1 µM), inactives show top-dose activity, negative = inhibition, actives largely listed as inhibitors; Lethal(3)malignant brain tumor-like protein 1 (Homo sapiens), Q9Y468; 0.66% of 230,000 active; note: % is set by controls: 0 for no effect and ±100 for the full control effect; nearly all actives have a fitted effect of over 60% in size
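First, the protein-peptide complex forms for 30 min at room temperature (L3MBTL1 50 nM, biotinylated H3K9me1 peptide 75 nM). Next, compounds are pin-transferred and incubated 30 min. Finally, AlphaScreen beads are added and read after 30 min.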
BAZ2B inh: qHTS Assay for Inhibitors of BAZ2B | Bromodomain adjacent to zinc finger domain protein 2B (Homo sapiens), Q9UIF8 | AlphaScreen BAZ2B-H3K14Ac peptide displacement | Potency, µM (doses to about 114 µM), for inactives: top-dose activity change, negative = inhibition, usual class: inhibitors | 4.4% of 360,000 active; note: % is set by controls: 0 for no effect and ±100 for the full control effect; nearly all actives have a fitted effect of over 60% in size
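AlphaScreen displacement: compounds (up to 110uM) incubated 30 min at room temperature with a preformed 50 nM BAZ2B/50 nM biotinylated H3K14Ac peptide complex in PBS pH 7.4 with Tween-20. Donor and acceptor beads at 10 ug/mL final added, 20 min light-protected before reading.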
GLS inhibitor: qHTS for Inhibitors of Glutaminase (GLS) | GLS enzymatic activity, qHTS titration | Potency, µM (doses to about 45.5 µM), inactives show top-dose activity change, negative = inhibition, hits mostly inhibitors | 0.21% of 410,000 active | AID 624170, 2012; note: % is set by controls: 0 for no effect and ±100 for the full control effect
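hKGA in 45 mM KH2PO4 pH 8.2, 0.02% Tween-20 with pin-transferred compounds; 1 mM L-glutamine (stock) plus glutamate oxidase/HRP/Amplex Red coupling added. Fluorescence read initially and after 30 min at RT.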
JMJD2A Tudor: qHTS Assay for Inhibitors of JMJD2A-Tudor Domain; 4.4% of 390,000 active; Lysine-specific demethylase 4A (Homo sapiens), O75164; AID 504339, 2011; AlphaScreen JMJD2A-Tudor / H3K4me3 peptide binding; Potency, µM (doses to about 114 µM), inactives show top-dose activity change, negative = inhibition, usual class: inhibitors; note: % is set by controls: 0 for no effect and ±100 for the full control effect; nearly all actives have a fitted effect of over 50% in size
HP1b chromo inh: HTS for Inhibitors of HP1-beta Chromodomain Interactions with Methylated Histone Tails | Chromobox protein homolog 1 (Homo sapiens), P83916 | AlphaScreen HP1-beta / biotin-H3K9me3 peptide binding | Potency, µM (doses to about 114 µM), without a hit: at the top dose activity change, negative = inhibition, actives largely listed as inhibitors | 0.56% of 390,000 active; note: nearly all actives have a fitted effect of over 70% in size
Target sequence (P83916 whole entry, looked up): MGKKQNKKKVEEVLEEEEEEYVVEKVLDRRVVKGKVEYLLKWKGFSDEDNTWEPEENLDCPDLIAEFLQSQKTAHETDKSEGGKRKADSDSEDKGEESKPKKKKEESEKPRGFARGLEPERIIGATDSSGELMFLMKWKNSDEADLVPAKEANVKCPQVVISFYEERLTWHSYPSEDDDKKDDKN
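HP1-beta protein (50 nM final) preincubated 30 min at room temperature with biotinylated H3(1-18)K9me3 peptide (50 nM) in PBS pH 7.4, 0.01% Tween-20, then compound added for 30 min. AlphaScreen streptavidin donor/nickel chelate acceptor beads (10 ug/mL final), 30 min dark, luminescence read.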
G9a inh: qHTS Assay for Inhibitors of Histone Lysine Methyltransferase G9a | AID 504332, 2011 | G9a H3K9 monomethylation, AlphaScreen, 2 h | Histone-lysine N-methyltransferase EHMT2 (Homo sapiens), Q96KQ7 | 8.8% of 350,000 active | Potency, µM (series often up to 102 µM), without a hit: at the top dose activity, negative = inhibition, usual class: inhibitors; note: % is set by controls: 0 for no effect and ±100 for the full control effect; nearly all actives have a fitted effect of over 75% in size
Target sequence (Q96KQ7 913-1193 limits assumed): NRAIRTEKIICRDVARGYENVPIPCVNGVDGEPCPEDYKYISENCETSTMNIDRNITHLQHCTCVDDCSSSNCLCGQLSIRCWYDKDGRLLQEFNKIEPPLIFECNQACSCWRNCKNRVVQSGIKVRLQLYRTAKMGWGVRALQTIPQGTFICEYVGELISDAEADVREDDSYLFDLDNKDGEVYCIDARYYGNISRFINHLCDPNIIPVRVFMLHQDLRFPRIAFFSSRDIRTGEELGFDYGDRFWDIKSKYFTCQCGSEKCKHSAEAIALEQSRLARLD
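Using a bead-based AlphaScreen, monomethylated H3K9 product from 2 h room-temperature reactions (G9a 20 nM, peptide 500 nM, SAM 20 uM) was detected with 0.5 ug/mL rabbit anti-H3K9me1 antibody.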
* hit, by the source's call; ? = inconclusive; · = not tested or not shown; [ ] = another dose, or the depositor's remark. Calls come from the whole dose curve; as a rule, active = well fitted curve in the direction sought with a large enough effect; inconclusive = small, poorly fitted or top-dose-only effect, or another doubt; inactive = no such curve, though single readings can be large; an effect the other way counts as inactive or inconclusive. Potency is the fitted concentration of half-maximal effect.

SMILES	L3MBTL1 block	BAZ2B inh	GLS inhibitor	JMJD2A Tudor	HP1b chromo inh	G9a inh
COc1ccc2c(c1)c(=O)c(S(=O)(=O)c1ccc(Cl)cc1)cn2Cc1cc(C)ccc1C	·	-4.0%	8.1%	-2.6%	33.1%	-10.6%[59 µM]
CCC(=O)N(CCc1ccc(S(N)(=O)=O)cc1)C1CC(=O)N(c2ccc(OC)cc2)C1=O (stereo unspecified)	0.0%	-5.0%	-2.3%	-6.5%	22.7%	56.2µM*
CCSc1nc2c([nH]1)c(=O)n(C)c(=S)n2C	·	·	2.3%	5.01µM*	?	·
Cc1csc2nc(COC(=O)c3cccc(NC(=O)COc4ccccc4Cl)c3)cc(=O)n12	·	-1.5%	8.1%	-2.0%	38.8%	8.3%[12.7 µM]
CC(OC(=O)C1CCN(S(=O)(=O)c2ccc(C(C)(C)C)cc2)CC1)C(=O)N1CCOCC1 (stereo unspecified)	7.3%	4.7%	1.6%	-8.6%	6.8%	17.8µM*
CC1Cc2ccccc2N1C(=O)CSc1ncccc1C(=O)O (stereo unspecified)	-2.0%	-3.7%	10.8%	-11.5%	17.5%	79.4µM*
C=CCNC(=O)COc1cc(C)cc(C)c1C	6.0%	79.4µM*	1.6%	-14.1%	38.6%	?
CNC(C)C#Cc1ccc2sc3cccc(OC)c3c(=O)c2c1 (stereo unspecified)	2.8%	-6.7%	0.0%	-22.3%	26.6%	70.8µM*
COc1ccc(Br)cc1CNC(=O)c1cc(=O)[nH]c2ccc(S(=O)(=O)N3CCCCC3C)cc12 (stereo unspecified)	·	0.2%	8.7%	?	29.9%	5.7%[59 µM]
COc1ccc(C(=O)N2CCN(Cc3ccccc3)CC2)cc1[N+](=O)[O-]	6.9%	?	9.0%	-10.9%	21.0%	13.0%
C=CCNC(=O)CC1C(=O)NCCN1Cc1ccc(-c2ccccc2)cc1 (stereo unspecified)	-1.5%	-25.6%	-11.1%	-24.5%	46.2%	56.2µM*
CC1=NN(C(N)=S)C(=O)C1N=Nc1ccc(Cl)cc1 (stereo unspecified)	4.4%	-6.1%	-9.3%	?	?	70.8µM*
COc1ccccc1C(=O)N1CCN(Cc2c[nH]c3ccccc23)CC1	·	50.1µM*	12.1%	17.8µM*	?	-19.9%
Oc1ccc(N=Nc2ccccc2)cc1	·	?	-6.7%	?	-9.8%	50.1µM*
Cc1cccc(N2CCN(S(=O)(=O)c3ccc(-c4coc(C)n4)cc3)CC2C)c1 (stereo unspecified)	·	?	3.7%	-26.5%	-1.0%	25.1µM*
CC(C)NC(=S)NC(=O)c1ccc(-c2ccccc2)cc1	-1.0%	-30.5%	-1.0%	-32.7%	-5.9%	39.8µM*
Cc1cccc(CN2CCN(C(=O)CCl)CC2)c1	-1.0%	-0.5%	-1.0%	4.1%	6.9%	?
CC1CCN(C(=S)NC(=O)C2CCCCC2)CC1	-1.6%	-15.9%	4.6%	-3.6%	41.1%	-31.4%[59 µM]
Cc1ccc2oc(-c3ccc(Cl)c(NC(=O)c4cc5ccccc5o4)c3)nc2c1	·	2.9%	-15.9%	5.5%	35.2%	?
CN(C)c1ccc(CN(C)C2CCCCC2)cc1	·	?	-29.0%	-31.5%	1.3%	50.1µM*
Cc1ccc(S(=O)(=O)N(C)c2ccccc2C(=O)N2CCCC2)cc1	·	7.1%	-0.5%	-9.3%	11.3%	·
COc1cc(C(=O)N2CCN(C(=O)c3cccc4ccccc34)CC2)cc(OC)c1OC	·	-12.0%	13.8%	-18.0%	-4.0%	16.7%
Cc1c(N=Cc2ccc(O)c(Br)c2)cccc1[N+](=O)[O-]	-6.1%	-6.7%	0.5%	-10.3%	29.7%	?
CC(=O)Cc1nsc(NC(=O)C2Cc3ccccc3C(=O)O2)n1 (stereo unspecified)	·	-9.9%	0.8%	-26.8%	12.3%	56.2µM*
Cc1csc2nc(CNC(=O)CCC(=O)O)cn12	5.6%	-0.9%	-0.5%	-19.7%	29.2%	50.1µM*
SMILES	L3MBTL1 block	BAZ2B inh	GLS inhibitor	JMJD2A Tudor	HP1b chromo inh	G9a inh
Cc1ccc(CNC(=O)c2ccc(CSCc3ccccc3C)o2)cc1	·	19.0%	9.1%	1.5%	31.2%	12.4%[59 µM]
CS(=O)(=O)NC(=O)CCC/C=C\C[C@H]1C(=O)C[C@@H](O)[C@@H]1/C=C/[C@@H](O)COc1ccccc1	·	·	-18.1%	·	·	·
COC(=O)c1[nH]c(C)c(/C(O)=C2\C(=O)C(=O)N(CCN(C)C)C2c2ccc(C)o2)c1C (stereo unspecified)	5.4%	-32.6%	-0.1%	35.5µM*	7.7%	39.8µM*
O=C(NCCCc1ccccc1)c1ccc(F)cc1	5.5%	9.6%	1.0%	2.1%	67.0%	-3.0%
Cc1ccc(S(=O)(=O)NN=C2CCC(C(C)(C)C)CC2)cc1[N+](=O)[O-] (stereo unspecified)	4.4%	-2.4%	6.1%	-14.5%[57.1 µM]	33.5%	35.5µM*
CCCN1C(=O)/C(=C2/C=Cc3ccccc3N2CC)SC1=S	?	2.82µM*	3.7%	5.62µM*	3.16µM*	3.16µM*
Cn1c(=O)c2cc(S(=O)(=O)NC(C(=O)NC3CCCCC3)c3ccccc3)ccc2n(C)c1=O (stereo unspecified)	·	10.8%	-0.5%	-10.6%	45.0%	18.8%
C/C(Cl)=C\Cn1c(O)c(N=NC(N)=S)c2cc(Br)ccc21	-15.4%	10µM*	2.9%	44.7µM*	?	·
O=C(NCCc1ccccc1)c1ccc(CSc2nc3ccncc3n2Cc2ccccc2)cc1	·	-1.3%	-6.1%	-5.4%	44.1%	-9.1%[59 µM]
c1ccc(-c2nc(CSc3nnnn3-c3ccccc3)cs2)cc1	29.0%	-0.7%	3.4%	41.9%	84.4%	-3.7%
CC(C)(C)C(=O)OCOP(=O)(OCOC(=O)C(C)(C)C)C(C)(Oc1ccc(O)cc1)P(=O)(OCOC(=O)C(C)(C)C)OCOC(=O)C(C)(C)C	·	·	·	·	·	3.55µM*
CCN(CC)CCNC(=O)c1c(O)c2cccc3c2n(c1=O)CCC3	-0.6%	-12.6%	-6.5%	-19.7%	10.0%	56.2µM*
COc1ccc(C(=O)N2CCN(CCc3ccccc3)CC2)cc1[N+](=O)[O-]	·	-3.3%	-3.0%	-13.2%	3.5%	·
COc1cccc(OC)c1C(=O)N1CCN(Cc2c[nH]c3ccccc23)CC1	·	·	4.6%	·	·	·
COc1cccc(-c2nc(SCC(=O)NC3CCCC3)c(-c3ccc(F)cc3)[nH]2)c1	·	-22.5%	-7.8%	-26.0%	-17.3%	-7.1%[59 µM]
C[C@H]1CC[C@H]2C(=O)N3[C@H](c4ccccc4Br)[C@@H](C)CC[C@H]3C(=O)N2[C@@H]1c1ccccc1Br	-13.1%	-38.4%	·	·	·	50.1µM*
O=C(CC1N=C2c3ccccc3N=C(SCc3cccc(Cl)c3)N2C1=O)NC1CCCCC1 (stereo unspecified)	·	-1.1%	2.7%	-20.3%	37.5%	-1.0%[59 µM]
CCOCCOC(=O)c1cccc(NC(=O)OCC)c1	-2.6%	-2.7%	0.9%	0.3%	23.6%	5.6%
CCOc1cc(/C=C(/NC(C)=O)C(=O)O)cc(Cl)c1OCc1cccc(Br)c1	0.7%	50.1µM*	17.2%	?	2.9%[57 µM]	-10.0%[12.7 µM]
